Screens: PubChem BioAssay, several laboratories
This is a sample that favours compounds with a hit; in the whole collection about 4.6% have one here.
FXN GAA850 act – frataxin GAA850 promoter activation | HEK293 lucGAA850 FXN promoter luciferase reporter, 24 h; percent of 10 µM SAHA response | activation, % at 6 µM | 360,000 compounds, 0.56% hits;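 active = activation above the average of all compounds screened plus 3 SD, cutoff fixed separately per campaign, cut at about 7.5% in these data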;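 note: 0% = DMSO wells and 100% = 10 µM SAHA wells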
HSF1 inhib – HSF1 inhibition; NIH3T3-HGL HSE-luciferase, MG132-induced, luminescence 8 h; hits give low values; activity change, negative = inhibition, % at 7.5 µM (by protocol); 300,000 compounds, 0.77% hits; AID 2098;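 active = more than half of replicate wells show activity change below -50%, luminescence cut by over half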;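 note: luciferase reports HSF-1 transcriptional activity via heat shock element; 0% = median of DMSO wells and -100% = zero luminescence signal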
AHR act – activates the human aryl hydrocarbon receptor; activation, % at 5 µM; 320,000 compounds, 2.5% hits; AHR-responsive luciferase reporter cells, luminescence; in the data active = activation above about 47%;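 note: 0% = vehicle wells and 100% = reference agonist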
Target sequence (P35869 whole entry, looked up): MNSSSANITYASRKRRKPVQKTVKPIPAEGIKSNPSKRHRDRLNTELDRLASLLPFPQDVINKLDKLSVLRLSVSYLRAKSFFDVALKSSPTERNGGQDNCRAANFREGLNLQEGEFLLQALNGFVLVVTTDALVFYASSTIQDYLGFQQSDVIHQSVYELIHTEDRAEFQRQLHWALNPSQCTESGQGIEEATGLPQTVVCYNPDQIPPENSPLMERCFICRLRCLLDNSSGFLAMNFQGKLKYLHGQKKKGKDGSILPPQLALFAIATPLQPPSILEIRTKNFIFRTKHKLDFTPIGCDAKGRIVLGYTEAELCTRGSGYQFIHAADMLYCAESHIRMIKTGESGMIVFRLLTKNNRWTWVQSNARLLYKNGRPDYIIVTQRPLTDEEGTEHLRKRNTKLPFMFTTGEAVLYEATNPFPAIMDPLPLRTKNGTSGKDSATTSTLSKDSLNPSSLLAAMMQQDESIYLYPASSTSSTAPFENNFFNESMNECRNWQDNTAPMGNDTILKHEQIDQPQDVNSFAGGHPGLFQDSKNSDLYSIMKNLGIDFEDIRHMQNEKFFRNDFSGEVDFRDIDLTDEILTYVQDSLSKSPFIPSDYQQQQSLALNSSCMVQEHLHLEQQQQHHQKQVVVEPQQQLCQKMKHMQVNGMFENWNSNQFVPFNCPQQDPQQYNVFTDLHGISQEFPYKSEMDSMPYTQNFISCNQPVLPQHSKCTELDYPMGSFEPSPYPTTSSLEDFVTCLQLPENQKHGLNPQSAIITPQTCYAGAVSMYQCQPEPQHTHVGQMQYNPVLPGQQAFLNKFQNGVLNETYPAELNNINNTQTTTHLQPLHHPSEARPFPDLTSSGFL
HSF1 activator – increases HSF-1 driven luciferase reporter signal. NIH3T3-HGL HSF-1 luciferase reporter, MG132, 8 h; 100% = twice DMSO control signal. 300,000 compounds, 1.7% hits. AID 504408. activation, % at 9 µM;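 active = mean replicate activation of at least 50% with a set share of replicates each reaching 50%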;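 note: 0% = median of the neutral control wells and 100% = twice that signal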
Numbers without * were called inactive; nt = no result shown.

SMILES	FXN GAA850 act	HSF1 inhib	AHR act	HSF1 activator
O=C(c1cccs1)N1CCN(c2ccc(Cl)cc2)CC1	1	7	-6	11
Cc1ccc(NC(=O)Cn2ncn3c(cc4ccccc43)c2=O)c(C)c1	0	-2	4	-17
O=C1CC(N2CCN(c3ccccc3O)CC2)C(=O)N1Cc1ccccc1 (configuration not stated)	2	-6	0	5
CCNS(=O)(=O)c1ccc(S(=O)(=O)N(Cc2ccccn2)C2CCCCC2)cc1	-2	-5	2	-9
CCOC(=O)Cc1csc(N/N=C/c2ccccc2)n1	-3	-14	-11	-16
C=CCn1c(NCc2c[nH]c3ccccc23)nc2ccccc21	1	17	15	25
CCc1ccc(-c2nc(CSCC(=O)NCc3ccco3)c(C)o2)cc1	-13	-72*	nt	-77
CCC(C)[C@H](NC(=O)[C@H](Cc1ccccc1)n1c(=O)[nH]c2ccccc2c1=O)C(=O)NCC1CCC(C(=O)O)CC1 (some centres not stated)	0	6	1	0
Clc1ccccc1Nc1nc(-c2ccncc2)nc2ccccc12	0	-7	15	-17
COc1ccccc1NC(=O)c1sc(Cl)nc1C	0	3	70*	-2
COc1ccc(CCNC(=O)CCc2nc3ccccc3[nH]2)cc1OC	-2	-7	2	2
Cc1ccc(-c2ccc(=O)n(CCC(=O)NCCN3CCCCC3C)n2)cc1 (configuration not stated)	1	-75*	3	-80
O=C(Nc1ccncc1)c1cc2ccccc2cc1O	1	232	37	261*
CC(C)(C)c1ccc(/C=C(\c2nc3ccccc3[nH]2)S(=O)(=O)c2ccccc2)cc1	-7	60	-2	57*
COc1ccc([C@@H]2C[C@@H](c3ccccc3)Oc3c(C)ccc(C(C)C)c32)cc1	nt	-66*	3	-74
Cc1ccc(S(=O)(=O)/N=C2\C=C(Nc3cccc(C(=O)O)c3)C(=O)c3ccccc32)cc1	0	26	14	40
Cc1ccc(SCCNC(=O)c2ccc(C)c(S(=O)(=O)Nc3cccc(C)c3)c2)cc1	-2	6	0	23
Cc1cc(C(=O)COc2ccc([N+](=O)[O-])cc2)c(C)n1C1CC1	5	17	-3	24
CC(C)(C)c1ccc(C(=O)N2CCC2(C)C(=O)Nc2ccc3[nH]ncc3c2)cc1 (configuration not stated)	-1	nt	nt	nt
Cc1cc(Cl)ccc1NC(=S)NCCc1ccc(S(N)(=O)=O)cc1	1	3	1	0
O=C(CSc1nc2ccccc2n1S(=O)(=O)c1ccccc1)N1CCCCC1	0	-56*	-3	-58
COc1ccccc1C(=O)NNC(=S)NC(=O)c1sc2ccccc2c1Cl	2	-5	48*	8
Cc1ccc(N=C2C(=S)N(c3ccc(C)cc3)C(=N)N2/N=C/c2ccc(Cl)cc2)cc1	1	67	10	108*
CCOC(=O)CN1CC23C=CC(O2)C(C(=O)Nc2ccc4c(c2)OCO4)C3C1=O (configuration not stated)	3	2	70*	-7
COc1cccc(/C=N/n2c(=S)n(C)c3ccccc32)c1OC	5	11	2	17
SMILES	FXN GAA850 act	HSF1 inhib	AHR act	HSF1 activator
CNC(=O)c1sc2nc(-c3ccc(OC)cc3)cn2c1C	5	24	22	34
Cc1[nH]c2ccccc2c1/C=N/NC(N)=S	0	1	5	-6
O=C1NC(c2cccc3ccccc23)Nc2ccccc21 (configuration not stated)	1	nt	nt	nt
Cc1ccccc1C(=O)NCCOc1ccccc1Cl	3	43	-2	70*
O=C(O)CSCC(=O)Nc1ccc(C2CCCCC2)cc1	-18	-78*	-14	-79
Cc1ccc(Nc2cc(C)nc(-c3ccccc3)n2)cc1	8	20	21	52*
O=C(Nc1ccccc1)c1ccc(CSc2ncccn2)cc1	4	55	6	87*
CCOc1cccc2sc(NN)nc12	-1	nt	nt	nt
N#CC1=C(N)NC(SCc2ccc(F)cc2)=C(C#N)C12CCCCC2	-3	119	17	166*
CCC(=O)Nc1cccc(NC(=S)NC(=O)c2ccccc2Cl)c1	3	13	5	6
Cc1ccc(-c2nn(-c3ccc(F)cc3)cc2C(=O)NCCCN2CCCC2=O)cc1	0	nt	nt	nt
